Where “and” joins values, the source holds several entries; their conditions need not be identical. Equal values may be shown once. Inconclusive results are not listed. Entries that show only a call come without a potency. A number with no mark means an inactive call. Calls of active or inactive are those of the source. Calls come from the whole dose curve.
experiment: qHTS assay for small molecule agonists of the p53 signaling pathway (AID 651631); conditions: HCT-116 p53RE-bla reporter, beta-lactamase FRET ratio, 16 h; series mostly up to 73.3 µM; activation: at the top concentration; note: nearly all actives have a fitted effect of over 15% in size
Method in brief: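 Testing took place in human colorectal HCT-116 cells with stable p53RE-driven beta-lactamase. After 16 h of compound exposure at 37 °C, a FRET substrate was added and fluorescence recorded 2 h later.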
Potency is the fitted concentration of half-maximal effect.

Compound | Potency | activation
Clc1cc(Cl)c(Cl)cc1Cl | inactive | –
NCc1cccc(CN)c1 | inactive | –
CC[Si](OC(C)=O)(OC(C)=O)OC(C)=O | inactive | –
O=S(=O)(O)CCS | inactive | –
CCCCCCCCC | inactive | –
C=C1C2CCC(C2)C1(C)C (centres undefined) | inactive | –
OCCOCCOCCOCCO | – | -1.31%
C=C(C)C(=O)OCCC[Si](OC)(OC)OC | – | -0.282%
CS(=O)(=O)c1ccc([C@@H](O)[C@@H](CO)NC(=O)C(Cl)Cl)cc1 | inactive | –
C=C(C#N)C(=O)OCC | – | 3.95%
CCCCCCCCCCCCN | inactive | –
O=[N+]([O-])C(CO)(CO)CO | inactive | –
NCCc1ccc(O)c(O)c1 | inactive | –
CC1=C(CC(=O)O)c2cc(F)ccc2/C1=C\c1ccc(S(C)=O)cc1 (centres undefined) | inactive | –
COC(=O)c1ccccc1O | inactive | –
O=C(O)c1cc(-c2ccccc2)nc2ccccc12 | – | -2.26%
O=c1c(-c2ccc(O)cc2)coc2cc(O)ccc12 | – | 5.2%
Cc1ccc(N)c(S(=O)(=O)O)c1 | – | -1.52%
CCCCC/C=C\C/C=C\CCCCCCCC(=O)OC | – | 4.57%
C/C=C(C)/C=C/C=C(C)C | – | 3.19%

Compound | Potency | activation
COC(=O)c1ccc(C(=O)OC)cc1 | – | -0.512%
OC[C@@H](O)[C@@H](O)[C@H](O)[C@@H](O)CO | inactive | –
CC#C[C@]1(O)CC[C@H]2[C@@H]3CCC4=CC(=O)CCC4=C3[C@@H](c3ccc(N(C)C)cc3)C[C@@]21C | 21.1 µM (active) and 61.1 µM (active) | –
CCOC(=O)[C@H](CCc1ccccc1)N[C@@H](C)C(=O)N1Cc2ccccc2C[C@H]1C(=O)O | inactive | –
Nc1nc2ncc(CNc3ccc(C(=O)N[C@@H](CCC(=O)O)C(=O)O)cc3)nc2c(=O)[nH]1 | – | -1.33%
CCOC(=O)/C=C\C(=O)OCC | inactive | –
CC1Cc2ccccc2N1NC(=O)c1ccc(Cl)c(S(N)(=O)=O)c1 (centres undefined) | inactive | –
CCCCNC(N)=O | inactive | –
Cc1cc(Cc2ccc(N)c(C)c2)ccc1N | inactive | –
Oc1c(Cl)cc(Cl)c(Cl)c1Cl | 16.9 µM (active) | –
Clc1ccc(Cl)c(Cl)c1Cl | – | -1.07%
Cc1cc(=O)[nH]c(C(C)C)n1 | inactive | –
CCC(C)C=O (centres undefined) | inactive | –
Cn1c([N+](=O)[O-])cnc1COC(N)=O | – | -0.703%
CC1(C)CC(N=C=O)CC(C)(CN=C=O)C1 (centres undefined) | inactive | –
CCCCC(CC)COC(=O)CCCCCCCC(=O)OCC(CC)CCCC (centres undefined) | inactive | –
NC(=O)/N=N/C(N)=O | inactive | –
CCC(=O)O | inactive | –
CC(C)(CO)COC(=O)C(C)(C)CO | – | -0.709%

From PubChem BioAssay (Tox21)
